Molecules are shown by their SMILES. Results filed as inconclusive are left out. A number with no mark means an inactive call. Active and inactive are the calls of the source. The call rests on the fitted dose curve; in most records, active means well fitted curve in the direction sought with a large enough effect in the repeat runs; inconclusive means weak or mixed curves; inactive means no such curve, though single readings can be large; an effect the other way counts as inactive or inconclusive.
On the % scale 0 is the no-effect control and ±100 the full control effect.

The first assay is described as follows: Human pregnane X receptor (PXR) small molecule agonists, qHTS cell viability counter screen (AID 1346977). Further: nearly all actives have a fitted effect of over 50% in size. Further: potency means the concentration at half of the fitted maximal effect. The settings on record: PXR-Luc HepG2 viability, CellTiter-Fluor, 24 h; series mostly up to 92.4 µM; activity change, negative = cytotoxicity: at the top concentration. In outline:
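PXR-Luc HepG2 cells (2,000/well, 5% charcoal-stripped FBS) preincubated 5 hr, then exposed to compounds 24 hr at 37 C. Viability read in the same wells by CellTiter-Fluor fluorescence, reagent added at 23 hr, 1 hr incubation.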
In the case of `CCCCCCCC/C=C\CCCCCCCC(=O)OCC`, the “activity change, negative = cytotoxicity” value was 0.477%.

Take `CC(C)(COC(=O)c1ccccc1)COC(=O)c1ccccc1`: the “activity change, negative = cytotoxicity” value was 1.34%.

As for `S=C([S-])NCCNC(=S)[S-].[Mn+2]`, the “activity change, negative = cytotoxicity” value was -15.3%.

Turning to `CCOC(=O)C(F)(F)F`, the “activity change, negative = cytotoxicity” value was 13.7%.

Consider `CCCCCCCN`, for which the “activity change, negative = cytotoxicity” value was 12.5%.

Take `c1ccc(-c2ccccn2)nc1`: the “activity change, negative = cytotoxicity” value is -7.92%.

Consider `CC(C)(C)Cl`, for which the “activity change, negative = cytotoxicity” value is -0.242%.

With `CC(C)=CCC/C(C)=C/CC/C(C)=C/CO`, the “activity change, negative = cytotoxicity” value was -1.65%.

As for `CC(C)CC(=O)C1C(=O)c2ccccc2C1=O`, the “activity change, negative = cytotoxicity” value was -5.78%.

`O=C(CS)Nc1ccccc1`: the “activity change, negative = cytotoxicity” value is 11.4% [at 42.5 µM].

Turning to `CC(C)O.CC(C)O.CCOC(=O)/C=C(\C)O.CCOC(=O)/C=C(\C)O.[Ti]`, the “activity change, negative = cytotoxicity” value is 6%.

Consider `CO[C@@H]1[C@H](OC(=O)/C=C/C=C/C=C/C=C/C(=O)O)CC[C@]2(CO2)[C@H]1[C@@]1(C)O[C@@H]1CC=C(C)C`, for which the “activity change, negative = cytotoxicity” value is -6.62%.

`Nc1cccc(S(=O)(=O)c2cccc(N)c2)c1`: the “activity change, negative = cytotoxicity” value is -3.9%.

In the case of `CCC(C)O` (stereo not given), the “activity change, negative = cytotoxicity” value was 6.89%.

Turning to `NCC(=O)CCC(=O)O`, the “activity change, negative = cytotoxicity” value was -1.75% [at 42.5 µM].

`CC(=O)OC[C@H]1O[C@@H](n2ncc(=O)[nH]c2=O)[C@H](OC(C)=O)[C@@H]1OC(C)=O`: the “activity change, negative = cytotoxicity” value was -6.15% [at 42.5 µM].

On to `Cc1nn(C)c(Oc2ccccc2)c1/C=N/OCc1ccc(C(=O)OC(C)(C)C)cc1`, for which the Potency is 0.0863 µM (active).

Take `O=S(=O)(Oc1ccc(Cl)cc1)c1ccccc1`: the “activity change, negative = cytotoxicity” value was -1.35%.

On to `CCO[C@H](Cc1ccc(OCCc2ccc(OS(C)(=O)=O)cc2)cc1)C(=O)O`, for which the “activity change, negative = cytotoxicity” value was -2.69% [at 42.5 µM].

On to `CCCNCC(O)COc1ccccc1C(=O)CCc1ccccc1` (stereo not given), for which the Potency is 29.8 µM (active).

As to `CCn1cc(C(=O)O)c(=O)c2cnc(N3CCNCC3)nc21`, the “activity change, negative = cytotoxicity” value is -0.153% [at 42.5 µM].

For `O=C(O)c1ccc(-n2nc(-c3ccccc3O)nc2-c2ccccc2O)cc1`, the “activity change, negative = cytotoxicity” value is -20.3% [at 42.5 µM].

`Cc1cccc(C)c1NC(=O)CN(CC(=O)O)CC(=O)O`: the “activity change, negative = cytotoxicity” value is 14.6% [at 42.5 µM].

Take `COc1ccc2cccc(CCNC(C)=O)c2c1`: the “activity change, negative = cytotoxicity” value is 19.3% [at 42.5 µM].

Regarding `O=C(NCC1CN(c2ccc(N3CCOCC3=O)cc2)C(=O)O1)c1ccc(Cl)s1` (stereo not given), the “activity change, negative = cytotoxicity” value is 4.14% [at 42.5 µM].

On to `CCO[Si](CCCCl)(OCC)OCC`, for which the “activity change, negative = cytotoxicity” value was 3.51%.

Turning to `CCCCC/C=C\C/C=C\CCCCCCCC(=O)NC(C)c1ccccc1` (stereo not given), the “activity change, negative = cytotoxicity” value is -14.6% [at 42.5 µM].

With `C[N+]1(C)CCC(OC(=O)C(O)(c2ccccc2)C2CCCC2)C1` (stereo not given), the “activity change, negative = cytotoxicity” value was 2.88% [at 42.5 µM].

`Brc1c2ccccc2c(Br)c2ccccc12`: the activity change, negative = cytotoxicity is 4.3% [at 8.39 µM].

`Cc1cccc(C)c1OCC(=O)N[C@@H](Cc1ccccc1)[C@@H](O)C[C@H](Cc1ccccc1)NC(=O)[C@H](C(C)C)N1CCCNC1=O`: the Potency is 29.8 µM (active).

In the case of `COc1cc(Cl)c(OC)cc1N`, the “activity change, negative = cytotoxicity” value was 7.19%.

In the case of `C=CC(=O)OCCOCCOC(=O)C=C`, the Potency is 54.7 µM (active).

As to `Cc1[nH]c(C)c(Cl)c(=O)c1Cl`, the activity change, negative = cytotoxicity was 6.66% [at 19 µM].

`Cc1ccc(C(=O)Oc2ccc(C(O)CNC(C)(C)C)cc2OC(=O)c2ccc(C)cc2)cc1` (stereo not given): the “activity change, negative = cytotoxicity” value was -10.1% [at 42.5 µM].

Turning to `CCCn1cnc2c1c(=O)n(CCCCC(C)=O)c(=O)n2C`, the “activity change, negative = cytotoxicity” value is 13.9% [at 42.5 µM].

A short description of another assay: Caspase-3/7 induction in HepG2 cells by small molecules, qHTS assay (AID 1346978). Further: nearly all actives have a fitted effect of over 15% in size. The settings on record: HepG2 caspase-3/7 activation, Caspase-Glo luminescence, 17 h; series mostly up to 92.4 µM; caspase activation: at the top concentration. The method, boiled down: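 Wild-type HepG2 cells (2,000/well) were settled 5 h at 37 C, 5% CO2, then exposed to compounds in DMSO for 17 h. Caspase-3/7 activity was read by luminescence 30 min after adding Caspase-Glo 3/7 reagent at room temperature.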
For the compound `CCCCCCCC/C=C\CCCCCCCC(=O)OCC`, the “caspase activation” value was -0.821%.

As for `CC(C)(COC(=O)c1ccccc1)COC(=O)c1ccccc1`, the “caspase activation” value was 0.304%.

For `S=C([S-])NCCNC(=S)[S-].[Mn+2]`, the “caspase activation” value was -1.59%.

Turning to `CCOC(=O)C(F)(F)F`, the “caspase activation” value is -0.13%.

Take `CCCCCCCN`: the “caspase activation” value was 0.699%.

Turning to `c1ccc(-c2ccccn2)nc1`, the “caspase activation” value is 0.566%.

Consider `CC(C)(C)Cl`, for which the “caspase activation” value is -1.39%.

Turning to `CC(C)=CCC/C(C)=C/CC/C(C)=C/CO`, the “caspase activation” value is 1.78%.

Take `CC(C)CC(=O)C1C(=O)c2ccccc2C1=O`: the “caspase activation” value is -4.05%.

Take `O=C(CS)Nc1ccccc1`: the “caspase activation” value was -0.721% [at 42.5 µM].

`CC(C)O.CC(C)O.CCOC(=O)/C=C(\C)O.CCOC(=O)/C=C(\C)O.[Ti]`: the “caspase activation” value is 0.646%.

For the compound `CO[C@@H]1[C@H](OC(=O)/C=C/C=C/C=C/C=C/C(=O)O)CC[C@]2(CO2)[C@H]1[C@@]1(C)O[C@@H]1CC=C(C)C`, the “caspase activation” value is -0.574%.

Take `Nc1cccc(S(=O)(=O)c2cccc(N)c2)c1`: the “caspase activation” value is -0.895%.

On to `CCC(C)O` (stereo not given), for which the “caspase activation” value was 0.0008%.

As to `NCC(=O)CCC(=O)O`, the “caspase activation” value is -1.18% [at 42.5 µM].

Take `CC(=O)OC[C@H]1O[C@@H](n2ncc(=O)[nH]c2=O)[C@H](OC(C)=O)[C@@H]1OC(C)=O`: the “caspase activation” value is 4.26% [at 42.5 µM].

As to `Cc1nn(C)c(Oc2ccccc2)c1/C=N/OCc1ccc(C(=O)OC(C)(C)C)cc1`, the “caspase activation” value is -1.69%.

Turning to `O=S(=O)(Oc1ccc(Cl)cc1)c1ccccc1`, the “caspase activation” value is -4.41%.

As for `CCO[C@H](Cc1ccc(OCCc2ccc(OS(C)(=O)=O)cc2)cc1)C(=O)O`, the “caspase activation” value was -0.405% [at 42.5 µM].

Consider `CCCNCC(O)COc1ccccc1C(=O)CCc1ccccc1` (stereo not given), for which the “caspase activation” value is 2.99% [at 42.5 µM].

In the case of `CCn1cc(C(=O)O)c(=O)c2cnc(N3CCNCC3)nc21`, the “caspase activation” value is 0.291% [at 42.5 µM].

With `O=C(O)c1ccc(-n2nc(-c3ccccc3O)nc2-c2ccccc2O)cc1`, the “caspase activation” value is -3.24% [at 42.5 µM].

Take `Cc1cccc(C)c1NC(=O)CN(CC(=O)O)CC(=O)O`: the “caspase activation” value is -1.15% [at 42.5 µM].

For `COc1ccc2cccc(CCNC(C)=O)c2c1`, the “caspase activation” value is -3.5% [at 42.5 µM].

As to `O=C(NCC1CN(c2ccc(N3CCOCC3=O)cc2)C(=O)O1)c1ccc(Cl)s1` (stereo not given), the “caspase activation” value was -0.0698% [at 42.5 µM].

`CCO[Si](CCCCl)(OCC)OCC`: the “caspase activation” value was 0.828%.

For the compound `CCCCC/C=C\C/C=C\CCCCCCCC(=O)NC(C)c1ccccc1` (stereo not given), the “caspase activation” value was -0.803% [at 42.5 µM].

Turning to `C[N+]1(C)CCC(OC(=O)C(O)(c2ccccc2)C2CCCC2)C1` (stereo not given), the “caspase activation” value was 0.249% [at 42.5 µM].

For `Brc1c2ccccc2c(Br)c2ccccc12`, the caspase activation was 0.0205% [at 8.39 µM].

Regarding `Cc1cccc(C)c1OCC(=O)N[C@@H](Cc1ccccc1)[C@@H](O)C[C@H](Cc1ccccc1)NC(=O)[C@H](C(C)C)N1CCCNC1=O`, the “caspase activation” value was 9.57% [at 42.5 µM].

In the case of `COc1cc(Cl)c(OC)cc1N`, the “caspase activation” value is 0.829%.

Regarding `C=CC(=O)OCCOCCOC(=O)C=C`, the “caspase activation” value was 6.75%.

Consider `Cc1[nH]c(C)c(Cl)c(=O)c1Cl`, for which the caspase activation was 0.0051% [at 19 µM].

Consider `Cc1ccc(C(=O)Oc2ccc(C(O)CNC(C)(C)C)cc2OC(=O)c2ccc(C)cc2)cc1` (stereo not given), for which the “caspase activation” value is 6.1% [at 42.5 µM].

Turning to `CCCn1cnc2c1c(=O)n(CCCCC(C)=O)c(=O)n2C`, the “caspase activation” value was 1.95% [at 42.5 µM].

(Values after PubChem BioAssay (Tox21).)
